The campaign covered roughly 68,000 compounds. About 2,700 (4%) showed an effect of 50% or more. Only a selection was taken, and strong results are over-represented in it overall.
test system: Plasmodium berghei; test: Screen against P. berghei liver stage (PbLuc), transformed with Luciferase, at 2uM; assay type: functional, HepG2; settings: tested at 2 uM

| SMILES | INHIBITION [%] |
| --- | --- |
| Cc1cccc(-c2nc(CN3CC(n4nc(C)cc4C)C3)no2)c1 | 51.31 |
| Cc1nn(CC(=O)Nc2cccc(F)c2)c(N)c1C#N | -33.61 |
| CCC(=O)N1CCCC1c1nccnc1Nc1nc(C)cc(C)n1 (stereo unspecified) | 44.72 |
| O=C(CCNS(=O)(=O)c1ccc(Cl)cc1)NCc1ccoc1 | -29.08 |
| NC(=O)CCn1cc(CNCCCc2ccccc2O)c2ccccc21 | 57.34 |
| O=C(NC1CCCN(c2ccccc2Cl)C1)c1c[nH]nn1 (stereo unspecified) | 55.18 |
| Cc1cc2c(cc1NC(N)=O)OCO2 | 23.3 |
| COc1ccc2c(c1)sc(=NC(=O)CSCC(=O)Nc1nccs1)n2C | 54.16 |
| Cc1nccc(-c2ccccc2)c1C(=O)N1CC[C@](C)(O)C(C)(C)C1 | 48.93 |
| c1c(CN2CCCCC2)nc2n1CCN(CC1CC1)C2 | 7.13 |
| CCc1csc(CCNC(=O)CC2CCN(C(C)C)CC2)n1 | -2.5 |
| COC(C)(C)CNC(=O)C1CCC(=O)N(C2CCCC2)C1 (stereo unspecified) | 8.03 |
| Cc1ccnc(NC(=O)c2ccc(Cl)o2)c1 | 5.48 |
| Cc1cnn(CC2CCCCN2CC(=O)NCc2ccccn2)c1 (stereo unspecified) | 16.6 |
| CCc1nc(-c2noc3ccc(C(=O)N(C)CCOC)cc23)co1 | 63.23 |
| O=C(Cc1cccc(F)c1)NCCNCC1CNc2ccnn2C1 (stereo unspecified) | -7.45 |
| Cc1ccc(CN2CCn3c(CN(C)C(C)C)cnc3C2)s1 | 18.2 |
| COc1ccc(OC)c(C2CCN(C(=O)C3CCS(=O)(=O)CC3)C2)c1 (stereo unspecified) | -18.57 |
| COCC(=O)N1CCCCC1c1nccc(C)n1 (stereo unspecified) | 18.22 |

| SMILES | INHIBITION [%] |
| --- | --- |
| CN(C)CCN1C[C@@H]2OCCN(Cc3cnn(C)c3)[C@@H]2C1 | 33.4 |
| Cc1ccc(C(C)NCc2cn(CCC(N)=O)c3ccccc23)cc1C (stereo unspecified) | 61.63 |
| CS(=O)(=O)CCN1CC(c2ccccc2)(c2ccccc2)CCC1=O | 19.12 |
| Cc1cnc(C)c(N2CCCC(CO)(Cc3cccc(Cl)c3)C2)n1 (stereo unspecified) | 8.14 |
| CN(Cc1ccc(C#N)cc1)CC1CCS(=O)(=O)C1 (stereo unspecified) | 54.78 |
| COCc1nc(C2CC2)nn1-c1cccc(F)c1 | -1.57 |
| Cc1cc(C)c2c(N3CCC(C(=O)N4CCCC4)CC3)ncnc2n1 | 36.74 |
| NC(=O)C1CCN(C(=O)c2cccn2Cc2cccs2)C1 (stereo unspecified) | -8.9 |
| CCN1CCN(C2CCN(Cc3noc(C)n3)CC2)C1=O | 62.13 |
| CCN(CC)C(CNC(=O)c1ccnc(N(C)C)c1)c1ccsc1 (stereo unspecified) | 86.89 |
| COc1cc2cc(C)c(SCCN3CCCCC3)nc2cc1OC | 11.74 |
| O=C(c1ccccc1-c1ccccc1)N1C[C@@H]2CNC[C@]2(C(=O)O)C1 | 19.13 |
| CN(CC(C)(CO)CO)C(=O)Nc1cc(Cl)cc(Cl)c1 | -1.72 |
| Fc1ccc(C(CNc2ccncn2)N2CCCC2)cc1 (stereo unspecified) | 30.93 |
| CN1CCC2(CCN(C(=O)c3ccccc3)CC2)C1 | 39.18 |
| CC(=O)N1CCCn2nc(CNS(=O)(=O)N3CCC(C)CC3)cc2C1 | 47.62 |
| CCc1ncc(C(=O)N2CCCC2Cn2cccn2)s1 (stereo unspecified) | 17.31 |
| O=C(NC1CCC1)c1n[nH]c2c1CNCC2 | -29.3 |
| CCN(CC)S(=O)(=O)N(CC)Cc1ccc2c(c1)OCCO2 | -3.05 |

| SMILES | INHIBITION [%] |
| --- | --- |
| CCCn1cnnc1CN(C)C(=O)C1CCC(=O)N(C2CCCC2)C1 (stereo unspecified) | 31.35 |
| Cc1cc(CN2CCN(C(=O)CCCc3nc(C(C)C)no3)CC2)on1 | 26.06 |
| COc1ccc(C2CCCN2C(=O)NCCn2ccnc2)cc1 (stereo unspecified) | 26.61 |
| O=C(c1ccnnc1)N1C[C@@H](OCC2CCOCC2)[C@H]2OCCC[C@H]21 | 3.35 |
| O=C(c1ccc2c(c1)OCO2)N1CCCC(Nc2ccc(F)cc2)C1 (stereo unspecified) | 47.67 |
| Cc1nsc(NC2CCOC3(CCCC3)C2)n1 (stereo unspecified) | 62 |
| COc1c(C2CCCN2C(=O)c2sc(C)nc2C)c(C)nn1C (stereo unspecified) | -37.68 |
| CCc1ccc(C(COC)NC(=O)c2ccc(C(N)=O)cc2)o1 (stereo unspecified) | 15.56 |
| O=c1[nH][nH]cc1-c1ccnc(NCCc2cccnc2)n1 | 7.4 |
| Cc1ccn2ncc(C(=O)N3CCCC(c4noc(C)n4)C3)c2n1 (stereo unspecified) | 50.52 |
| CC(=O)Nc1ccc(F)c(S(=O)(=O)NC(C)(C)C)c1 | -1.87 |
| COc1ccc(NC(=O)C(c2cccc(F)c2)N2CCOCC2)cc1 (stereo unspecified) | 26.65 |
| CC(C)c1cnc(CN2C(=O)CC3(CCSC3)C2=O)o1 (stereo unspecified) | -21.1 |
| Cc1noc(C(C)C)c1C(=O)NCCCN1CCCCCC1=O | 77.68 |
| Cc1n[nH]cc1CNCc1cccc(OCC(F)(F)F)c1 | 36.91 |
| Cc1ncccc1OC1(C(=O)NCCNc2ccccc2)CCNCC1 | -25.28 |
| Cc1cccc(=O)n1CCC(=O)N1CC[C@](C)(O)[C@H](C)C1 | -4.52 |
| COc1cc(C)nc(N2CCN(C(=O)COCC3CC3)CC2)n1 | 4.19 |

— ChEMBL document CHEMBL4513216, “Probing the Open Global Health Chemical Diversity Library for Multistage-Active Starting Points for Next-Generation Antimalarials” (ACS Infect Dis, 2020)
